Only some compounds are listed: those with a hit (about 5.5% of all), similar ones and a draw of the others.
CtBP-E1A blk: blocks the CtBP interaction with E1A. AlphaScreen GST-E1A/His-CtBP binding, 1536-well; hits give low values. activity change, % (concentration not given with the values). 340,000 compounds, 0.49% hits; in the data active means activity change below about -65%; inconclusive means mostly about -30% to -63%
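In 5 uL wells, 23 nL compound meets equimolar GST-E1A and His-CtBP (5X stock 125 nM each) for 2 h, 37 °C. Beads (5X, 50 ug/mL) then 1 h, 37 °C, dark.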
VP16 counter: inhibits Gal4-VP16 luciferase reporter, ROR gamma counter-screen | Drosophila S2 Gal4-VP16 UAS-luciferase, luminescence, 20 h | Potency, µM (series often up to 53.6 µM), actives largely listed as inhibitors | 310,000 compounds, 3.5% hits | AID 2546;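 further: Gal4-VP16 expression switched on by copper sulfate through the metallothionein promoter; nearly all actives have a fitted effect of over 50% in size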
CBFb-RUNX1 inh: CBF-beta/RUNX1 interaction disruption; Q01196+Q13951; 230,000 tested, under 10 active; AID 1477; AlphaScreen CBFb-His/RUNX1-biotin binding, biochemical; Potency, µM (series often up to 59.8 µM), most hits filed as inhibitors
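Proteins preincubated together for 20 min at RT before compound addition; 15 min later, nickel and streptavidin beads were added and left 90 min prior to AlphaScreen measurement.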
RORgamma inh: blocks mouse ROR gamma transcriptional activity | P51450 | Drosophila S2 Gal4-RORgamma UAS-luciferase reporter, 20 h | Potency, µM (top dose mostly 53.6 µM), actives largely listed as inhibitors | 310,000 compounds, 5.4% hits; further: nearly all actives have a fitted effect of over 60% in size
Target sequence (P51450 whole entry, looked up, the tested form may be a part): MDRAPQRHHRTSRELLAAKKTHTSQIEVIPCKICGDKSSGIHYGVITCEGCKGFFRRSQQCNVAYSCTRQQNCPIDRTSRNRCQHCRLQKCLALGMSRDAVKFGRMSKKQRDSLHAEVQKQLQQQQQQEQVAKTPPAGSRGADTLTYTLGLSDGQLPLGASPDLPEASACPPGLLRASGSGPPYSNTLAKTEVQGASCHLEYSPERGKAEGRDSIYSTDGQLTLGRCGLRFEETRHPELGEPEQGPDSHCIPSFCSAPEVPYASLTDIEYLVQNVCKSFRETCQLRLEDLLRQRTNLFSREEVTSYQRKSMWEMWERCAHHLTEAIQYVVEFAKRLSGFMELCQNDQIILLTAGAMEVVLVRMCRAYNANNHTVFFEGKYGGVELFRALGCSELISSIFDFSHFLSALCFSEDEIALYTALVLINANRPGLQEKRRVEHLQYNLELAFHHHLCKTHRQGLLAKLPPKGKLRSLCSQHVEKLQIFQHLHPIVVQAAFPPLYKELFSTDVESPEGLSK
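Drosophila S2 cells stably expressing Gal4-DBD/mouse RORγ fusion under metallothionein promoter plus UAS-luciferase; compound 1 h, then 700 uM CuSO4 induction for 20 h at ambient temperature; inhibition read as reduced luminescence.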
MBNL1-CUG inh: MBNL1-poly(CUG) RNA binding inhibition; TR-FRET MBNL1-His/biotin-(CUG)12 binding, 665/545 ratio; Potency, µM (doses to about 57.5 µM), most hits filed as inhibitors; 280,000 compounds, 0.036% hits; AID 2675; active means well fitted inhibition curve with a large enough effect in the signal ratio, with a control signal flat, not every such curve was filed as active; inconclusive means small, poorly fitted or top-dose-only effect, or effect the other way, or a change in a side signal; inactive means no such curve, though single readings can be large or run the other way; the % refers to the signal ratio
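MBNL1-His + Biotin-(CUG)12, cpd titration 92 nM–58 uM; Tb anti-His Ab 0.055 ng/ul, SA-XL665 5 nM (final); 60 min RT; ratiometric 665/545 nm, Ex 340 nm; normalized to buffer and full-complex controls.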
Six1-Eya2 inh: Six1/Eya2 interaction inhibition; Q15475+O00167; AlphaScreen GST-Six1/His-Eya2 binding, biochemical; hits give low values; activity change, % (no concentration beside the values); 360,000 compounds, 0.56% hits; in the data active means activity change below about -65%; inconclusive means mostly about -30% to -63%
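Compounds are tested against tagged Six1 and Eya2 proteins bridged by glutathione donor and nickel acceptor beads; after a one-hour incubation at 37 °C without light, AlphaScreen emission is recorded.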
A number is an active result; - = inactive; ? = inconclusive; . = no result shown; [ ] = another dose, or the depositor's remark. Unless noted, the call rests on the fitted dose curve; in most records, active means well fitted curve in the direction sought with a large enough effect; inconclusive means small, poorly fitted or top-dose-only effect, or another doubt; inactive means no such curve, though single readings can be large; an effect the other way counts as inactive or inconclusive.

SMILES	CtBP-E1A blk	VP16 counter	CBFb-RUNX1 inh	RORgamma inh	MBNL1-CUG inh	Six1-Eya2 inh
CCCCn1c(NC(=S)Nc2ccccc2)nc2ccccc21	-	1.4µM	?	1µM	.	-
O=c1[nH]c(Nc2ccccc2Cl)cc2ccccc12	-	.	.	.	.	-
CCCN(CCC)S(=O)(=O)c1ccc(C(=O)Nc2nnc(-c3cc(OC)cc(OC)c3)o2)cc1	-	0.28µM	-	0.16µM	-	-
Oc1ccccc1C=NNC(=S)NC1CC2C=CC1C2 (stereo unspecified)	?	.	.	.	.	-77
O=C(CNC(=O)c1ccc(F)cc1)N/N=C/c1cc(Br)ccc1OC(=O)/C=C/c1ccco1	?	?	-	5µM	-	-
COc1ccc(O)c(/C=N/NC(=S)Nc2cccc(S(=O)(=O)N(C)C)c2)c1	-	?	-	?	.	-90
c1ccc(-n2ncc3c(N4CCCCC4)ncnc32)cc1	-	5.6µM	-	5µM	-	-
Oc1ccc(/C=N/NC(=S)Nc2cccnc2)cc1	.	?	-	?	?	-
CC(C)(C)C1CCc2c(sc(NC(=O)CSc3ncn[nH]3)c2C#N)C1 (stereo unspecified)	-	11µM	-	?	-	-
CC(=O)Nc1ccc(S(=O)(=O)NNC(=O)c2cccc(Br)c2)cc1	-	-	-	-	-	-
CCOc1ccc(N=Nc2ccc(N)cc2N)cc1	.	10µM	.	8.9µM	.	.
NNC(=O)c1cc2ccccc2cc1NS(=O)(=O)c1ccccc1	-	?	.	20µM	-	-
O=Cc1c[nH]c2cccc(OCc3ccccc3)c12	-	.	.	.	.	-
Cc1cccc(C(=O)NNC2=CC(=O)CC(C)(C)C2)c1O	-	-	-	?	-	-
COc1ccc(OCC(=O)Nc2nccs2)cc1	-	7.9µM	-	3.5µM	-	-
O=C(Nc1ccccc1N1CCN(c2ccc(F)cc2)CC1)C12CC3CC(CC(C3)C1)C2	-	-	-	-	-	-
CCCNC(=O)CS(=O)(=O)c1ccccc1	-	-	.	-	-	-
FC(F)(F)c1ccc(/C=N/NC(=S)NC2CCCCC2)cc1	-	4.5µM	-	0.63µM	-	-
Cn1cc(-c2cc(C(=O)O)on2)cn1	.	-	-	-	-	-
C=CCn1c(SCC(=O)c2[nH]c(C)c(C(=O)OCC)c2C)nc2scc(-c3ccc(OC)c(OC)c3)c2c1=O	-	10µM	-	10µM	?	-
Cc1nc2ccccc2c(=O)n1NC(=O)c1ccccc1Br	-	-	.	-	-	-
c1ccc(CSc2cc3ccccc3[nH]2)cc1	-	.	.	.	.	-
COc1ccc([N+](=O)[O-])c(S(=O)(=O)c2ccccc2)n1	-	5µM	-	2.5µM	?	-
COc1cc(OC)cc(C(=O)NC(=S)NCc2ccco2)c1	-	11.2µM	-	5.01µM	-	-
Cc1ncc([N+](=O)[O-])n1C[C@H](O)CCl	.	-	-	-	.	.
SMILES	CtBP-E1A blk	VP16 counter	CBFb-RUNX1 inh	RORgamma inh	MBNL1-CUG inh	Six1-Eya2 inh
CN1CCN(c2ccnc(-c3ccccc3C(F)(F)F)n2)CC1	.	-	.	-	.	.
CCN(c1ccccc1)S(=O)(=O)c1ccc(C(=O)N2CC(C)CC(C)C2)cc1 (stereo unspecified)	-	.	.	.	.	-
COc1ccc2c(OC)cc(=O)n(C)c2c1	-	-	-	-	-	-
Cc1ccc(C)c(Cn2c(O)c(N=NC(=S)Nc3ccccc3F)c3ccccc32)c1	.	?	-	-	-	-
S=c1[nH]nc(-c2cccs2)n1C1CCCCC1	-	-	-	-	-	-
COc1cccc(/C=N/NC(=O)CSc2ccccc2C)c1O	-	0.79µM	-	0.71µM	-	?
Cc1ccc(C)c(N=Nc2ccc(O)c3ncccc23)c1	?	-	?	0.112µM	-	?
COc1ccc(-c2cn(CCC(=O)NCc3ccc(C)cc3)c(CCN)n2)cc1	.	.	.	.	.	-
Cc1ccc(NC(=O)CN2C(=O)N/C(=C/c3ccc(C)o3)C2=O)cc1	-	?	-	-	-	-
CC[C@H](C)[C@@H](NC(=O)O[C@@H]1C(=O)c2ccc(OC)cc2O[C@H]1c1cccc(C(F)(F)F)c1)C(=O)OC	.	-	-	-	.	.
O=C(Cn1cc(COc2c(F)c(F)c(Br)c(F)c2F)nn1)c1ccc(O)cc1	-	.	.	.	.	-
CC(=O)Oc1cc2c(c(C)c1OC(C)=O)CC=C1[C@]3(C)CC[C@]4(C)CC[C@@](C)(C(=O)O)CC4[C@]3(C)CC[C@]12C (stereo partly specified)	.	11µM	.	?	.	.
Fc1ccccc1CN1CCCN(C(=S)Nc2cccc(Cl)c2)C1	-	?	-	7.1µM	-	-
Cc1ccc(C(=O)NCC(=O)OCc2nnc(-c3ccc([N+](=O)[O-])cc3)o2)cc1	-	.	.	.	.	-
